In PubChem BioAssay (EPA / NIEHS):
Results filed as inconclusive are left out. Calls of active or inactive are those of the source. How the source made its calls: active means hit-call score of the fitted dose curve at least 0.9, where 1 is the maximum; inconclusive means response in the unintended direction; inactive means score below 0.9.

Test: ACEA_ER_AUC_viability: ACEA Biosciences xCELLigence Real-Time Cell Analysis on Estrogen Receptor Agonism for Viability (AID 2283782);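 further: hit means loss of impedance signal meaning reduced cell growth or viability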
How it was run: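 Continuous-exposure impedance cell analysis uses T-47D cells in charcoal-stripped serum, eight 1:4 dilutions topping at 100 uM final, biological duplicate. Area under the growth curve at 80 h is fitted against DMSO baseline.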

With `O=C(CCl)CCl` as the compound, how does the AC50 read?
Its AC50 is 62.7 µM (active).

With `COc1ccc(OC)c(C=O)c1` as the compound, how does the AC50 read?
The AC50 was 50 µM (active).

Which outcome does the source give for `N#CCc1ccc(Cl)cc1` here?
Its outcome is “inactive”.

With `COc1ccc(C(O)(c2cncnc2)C2CC2)cc1` (stereo not given) as the compound, how does the AC50 read?
The AC50 was 67.6 µM (active).

For `O=CC=O`, which outcome is on record?
Its outcome is “inactive”.

Which outcome does the source give for `BrCCBr` here?
Its outcome is “inactive”.

Which AC50 does the source give for `N#CCCO` here?
Its AC50 is 22 µM (active).

With `CCCCCCCCC(=O)NCc1ccc(O)c(OC)c1` as the compound, how does the AC50 read?
Its AC50 is 50 µM (active).

With `Oc1c(I)cc(I)cc1I` as the compound, how does the AC50 read?
The AC50 was 87.9 µM (active).

Which outcome does the source give for `Nc1ccc(N=Nc2ccc(-c3ccc(N=Nc4c(S(=O)(=O)O)cc5cc(S(=O)(=O)O)c(N=Nc6ccccc6)c(O)c5c4N)cc3)cc2)c(N)c1` here?
Its outcome is “inactive”.

Which AC50 does the source give for `C[C@H]1O[C@@H](O[C@H]2[C@@H](O)C[C@H](O[C@H]3[C@@H](O)C[C@H](O[C@H]4CC[C@@]5(C)[C@H](CC[C@@H]6[C@@H]5CC[C@]5(C)[C@@H](C7=CC(=O)OC7)CC[C@]65O)C4)O[C@@H]3C)O[C@@H]2C)C[C@H](O)[C@@H]1O` here?
The AC50 was 0.159 µM (active).

Which outcome does the source give for `COc1cc2c(cc1OC)[C@@]13CCN4CC5=CCO[C@H]6CC(=O)N2[C@H]1[C@H]6[C@H]5C[C@H]43` here?
The outcome was “inactive”.

Which AC50 does the source give for `CC(C)CCCCCCOC(=O)c1ccccc1C(=O)OCCCCCCC(C)C` here?
Its AC50 is 40.9 µM (active).

Which outcome does the source give for `OCC(O)CCl` (stereo not given) here?
The outcome was “inactive”.

Which outcome does the source give for `CCc1ccccc1C` here?
Its outcome is “inactive”.

Which AC50 does the source give for `CC1CCCCC1NC(=O)Nc1ccccc1` (stereo not given) here?
The AC50 was 26.2 µM (active).

With `ClCCBr` as the compound, how does the outcome read?
Its outcome is “inactive”.

Which outcome does the source give for `Nc1ccc(Cl)cc1C(=O)c1ccccc1` here?
The outcome was “inactive”.

For `NC(=O)CF`, which outcome is on record?
The outcome was “inactive”.

For `CC(=[OH+])/C=C(/C)[O-].CC(=[OH+])/C=C(/C)[O-].CC(=[OH+])/C=C(/C)[O-].[Al]`, which AC50 is on record?
Its AC50 is 72.6 µM (active).

With `Nc1ccc(-c2ccc(N)c(Cl)c2)cc1Cl` as the compound, how does the outcome read?
Its outcome is “inactive”.

Which outcome does the source give for `CC(C)OC(=O)Nc1ccccc1` here?
Its outcome is “inactive”.

With `CCc1ccccc1N` as the compound, how does the outcome read?
The outcome was “inactive”.

For `COC[C@H](C)N(C(=O)CCl)c1c(C)csc1C`, which outcome is on record?
The outcome was “inactive”.

With `CCCCP(CCCC)CCCC` as the compound, how does the AC50 read?
Its AC50 is 27.9 µM (active).

For `CCN(CC)C(=O)Cl`, which outcome is on record?
The outcome was “inactive”.

Which outcome does the source give for `COP(=S)(OC)Oc1c(Cl)cc(C)cc1Cl` here?
Its outcome is “inactive”.

For `O=C(Cl)c1ccc(Cl)cc1`, which outcome is on record?
The outcome was “inactive”.

For `C[C@@H](Oc1ccc(Cl)cc1Cl)C(=O)O`, which outcome is on record?
Its outcome is “inactive”.

For `NC(=S)Nc1ccccc1`, which AC50 is on record?
The AC50 was 60.6 µM (active).

With `CN(CCCC(=O)c1cccnc1)N=O` as the compound, how does the outcome read?
The outcome was “inactive”.

For `Nc1cccc2ccccc12`, which AC50 is on record?
Its AC50 is 80.2 µM (active).

Which AC50 does the source give for `COP(=S)(OC)Oc1cc(Cl)c(Br)cc1Cl` here?
Its AC50 is 92.6 µM (active).

For `N#Cc1ccccn1`, which outcome is on record?
Its outcome is “inactive”.

Which AC50 does the source give for `COC(=O)Cc1ccccc1` here?
Its AC50 is 30.7 µM (active).
